Compound activity as filed in PubChem.
H9c2 protect: myocardial damage modulation in H9c2 cells. actives 0.63% (n = 360,000). H9c2 cardiomyocytes, H2O2 injury protection, ATPLite, 2 h. AID 588492. protection from H2O2 cell death, % at 20 µM;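 active = compounds giving at least 50% protection of heart cells from peroxide-induced death in the single-dose screen, raw or plate-pattern-corrected value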
ATG4B inhibitor: ATG4B (human) cysteine protease inhibition. actives 0.51% (n = 340,000). AID 504462. ATG4B cleavage of LC3-PLA2, NBD-HPC fluorescence, 1 h. inhibition, % at 8.33 µM; in the data active = inhibition above about 40%
Target sequence (Q9Y4P1 whole entry, looked up): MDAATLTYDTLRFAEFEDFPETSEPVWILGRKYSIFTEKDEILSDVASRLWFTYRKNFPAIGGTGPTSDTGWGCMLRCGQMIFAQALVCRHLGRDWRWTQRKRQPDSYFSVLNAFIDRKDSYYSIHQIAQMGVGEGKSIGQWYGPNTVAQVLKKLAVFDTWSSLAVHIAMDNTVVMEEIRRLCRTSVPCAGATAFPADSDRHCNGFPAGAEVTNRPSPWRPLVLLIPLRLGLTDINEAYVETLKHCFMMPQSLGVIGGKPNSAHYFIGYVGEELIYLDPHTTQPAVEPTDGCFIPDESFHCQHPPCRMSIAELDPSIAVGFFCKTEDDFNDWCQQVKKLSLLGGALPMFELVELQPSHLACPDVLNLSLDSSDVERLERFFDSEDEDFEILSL
PP5 inh: blocks human protein phosphatase 5 activity | P53041 | purified PP5c, OMFP substrate fluorescence | inhibition, % at 6.7 µM | actives 0.18% (n = 320,000) | AID 1987;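 active = inhibition above the campaign's mean inhibition across all tested compounds plus 3 SD, cut at about 9.5% in these data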
PP1 inh: counter-screen for PP5 inhibitors: inhibitors of human PP1-alpha. P62136. purified PP1alpha, OMFP fluorescence. inhibition, % at 6.7 µM. actives 0.9% (n = 320,000);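 active = inhibition above the mean inhibition of all tested compounds plus 3 SD, computed separately for each screening campaign, cut at about 15% in these data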
ATG4B confirm: ATG4B (human) inhibition, single-dose confirmed; shares compounds with ATG4B inhibitor; inhibition, % at 8.33 µM; ATG4B protease fluorescent substrate cleavage assay; actives 92% (n = 320); in the data active = inhibition above about 39%
PLA2 ctr: PLA2 (human) inhibition in ATG4B counter-screen; shares compounds with ATG4B inhibitor; purified PLA2, NBD-C6-HPC fluorescence, 45 min; inhibition, % at 8.33 µM; actives 66% (n = 1,600); AID 588402; in the data active = inhibition above about 50%
Hits are given with their value; i = inactive; nt = not tested or not shown. Rows were chosen to be rich in hits. Some 1.9% of all compounds tested hit in one or more screens of this group.

SMILES	H9c2 protect	ATG4B inhibitor	PP5 inh	PP1 inh	PLA2 ctr	others
Cc1cccc(NC(=S)NC2CC3CCCC(C2)N3Cc2cccs2)c1C (centres undefined)	i	49	i	i	59
O=C1NC(=S)S/C1=C\c1cc(Cl)cc(Cl)c1O	i	62	nt	nt	i	ATG4B confirm=40
O=C(CNCCC1=CCCCC1)Nc1ccccc1N1CCCCC1	i	49	i	i	53
Cc1ccc(Oc2cc(NC(=O)CCCn3nc([N+](=O)[O-])c(Cl)c3C)cc([N+](=O)[O-])c2)cc1	i	88.7	i	i	91.5
CCCOc1ccc(C2=NNC(c3cccs3)=Nc3ccc(OC)cc32)cc1	i	48.7	i	i	77.3
Cn1c(=O)cc(Nc2ccccc2)[nH]c1=O	i	i	i	i	nt
Fc1ccc(C2c3[nH]c4ccccc4c3CCN2Cc2cccn2-c2ncccn2)cc1 (centres undefined)	i	41	i	i	i	ATG4B confirm=70
Cc1sc2nc(SCc3nnc(-c4cccs4)o3)n(C3CCCC3)c(=O)c2c1C	i	44	i	i	66
O=C(CN1C(=O)COc2ccccc21)Nc1ccc(N2CCOCC2)cc1	i	i	i	i	nt
CCOc1ccc2c(c1)C(c1ccccc1)=NNC(c1ccccc1)=N2	i	74.8	i	i	72.2
CS(=O)(=O)c1ccc(-c2csc(-c3cccnc3)n2)cc1	i	i	i	i	nt
O=C(COC(=O)c1ccccc1OCc1ccccc1Cl)NCC1CCCO1 (centres undefined)	i	i	nt	nt	nt
O=C(O)C1OC1(c1ccccc1Cl)c1ccccc1Cl (centres undefined)	i	i	nt	nt	nt
O=C(NC(=S)NCCC1=CCCCC1)c1ccc(Br)o1	i	40	i	i	i	ATG4B confirm=62
Cc1nn(-c2ccccn2)c2c1C(=O)CC(C)(C)C2N=[N+]=[N-] (centres undefined)	i	i	nt	nt	nt
Cc1nc(NC(=O)CSc2nnc(C3CC3)n2N)c(Cl)cc1Cl	i	i	nt	nt	nt
CC1CCc2nc3ccc(S(=O)(=O)N4CCC(C(=O)NCc5ccccc5Cl)CC4)cc3c(C(=O)O)c2C1 (centres undefined)	i	55	i	i	79
CN(CCOc1ccc(Cl)cc1)C(=O)c1cc(S(=O)(=O)N2CCOCC2)ccc1N1CCCC1	i	i	i	i	nt
CCSC1=C(C#N)C2(CCCCC2)C(C#N)=C(N)N1	i	i	i	i	nt
CCc1ccc(C(CNC(=O)c2ccc3c(=O)n(-c4ccccc4F)c(=S)[nH]c3c2)N(C)C)cc1 (centres undefined)	i	70	i	i	83
COc1cc([C@H]2Oc3c(OC)cc(CCCO[C@@H]4O[C@H](CO)[C@@H](O)[C@H](O)[C@H]4O)cc3[C@@H]2CO)ccc1O	i	i	i	i	nt
Cc1sc2nc(C(C)C)nc(SCC(=O)NCc3ccco3)c2c1C	i	42	i	i	i	ATG4B confirm=50
Cc1c(Cl)c([N+](=O)[O-])nn1Cc1ccc(C(=O)Nc2ccc(Cl)cn2)o1	i	46	i	i	i	ATG4B confirm=64
COc1ccc(/C=C/C(=O)NC(C)CCc2ccccc2)cc1OC (centres undefined)	i	i	i	i	nt
O=C(O)c1ccc(NC2=C(N3CCOCC3)C(=O)c3ccccc3C2=O)cc1	i	i	i	i	nt
SMILES	H9c2 protect	ATG4B inhibitor	PP5 inh	PP1 inh	PLA2 ctr	others
O=C1C(=O)c2c(C(=O)c3ccccc3)coc2-c2ccccc21	i	65	i	i	89
O=C(NN1C(=O)/C(=C/C=C/c2ccco2)SC1=S)c1ccncc1	i	53.6	i	i	i	ATG4B confirm=64.6
COc1ccc(Cl)cc1-n1c(=S)sc2c(=O)[nH]c(SCC(=O)NCCC(C)C)nc21	i	41.5	nt	nt	i	ATG4B confirm=73.4
COc1cc(/C=C2\C(=O)N(c3ccc(NC(C)=O)cc3)N=C2c2ccccc2)ccc1O	i	i	i	i	nt
CC(CO)Nc1nc(SCc2ccccc2)nc2sc3c(c12)CCC3 (centres undefined)	i	83	i	i	91
COc1cc(C(CC(=O)Nc2cccc(C)n2)N2Cc3ccccc3C2=O)cc(OC)c1OC (centres undefined)	i	i	i	i	nt
Cc1ccccc1CSc1nnc(-c2cccs2)n1Cc1ccco1	i	77.8	i	i	74.6
O=C(COC(=O)c1ccc(O)cc1O)Nc1cccc2ccccc12	i	i	i	i	nt
Cc1ccc(OCc2cc(C(=O)N3CCc4sccc4C3)no2)cc1C	i	57	nt	nt	79
COc1ccc(C(=S)N2CCOCC2)cc1OS(=O)(=O)c1ccc(Br)cc1	i	i	i	i	nt
O=S(=O)(c1ccccc1F)N1CCN(c2nc(-c3cccnc3)nc3ccccc23)CC1	i	i	i	i	nt
